Source: PubChem BioAssay
Unmarked numbers belong to inactive results. Activity calls are given as the source filed them.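 The calls were made as follows: active = inhibition above the hit cutoff set in the earlier primary screen (cut at about 27% in these data); inactive = the rest.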

Target: Protein phosphatase methylesterase 1 (Homo sapiens) (UniProt Q9Y570)
Test: human PME-1 methylesterase inhibition confirmation – biochemical, fluorescence polarization, FP-Rh probe, triplicate (AID 2171);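 also: 0% = enzyme with DMSO and 100% = wells lacking PME-1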
Conditions: recombinant PME-1, FP-Rh probe fluorescence polarization; at 5.9 µM; hits give high values

Protein phosphatase methylesterase 1 (Homo sapiens), sequence (Q9Y570 whole entry, looked up): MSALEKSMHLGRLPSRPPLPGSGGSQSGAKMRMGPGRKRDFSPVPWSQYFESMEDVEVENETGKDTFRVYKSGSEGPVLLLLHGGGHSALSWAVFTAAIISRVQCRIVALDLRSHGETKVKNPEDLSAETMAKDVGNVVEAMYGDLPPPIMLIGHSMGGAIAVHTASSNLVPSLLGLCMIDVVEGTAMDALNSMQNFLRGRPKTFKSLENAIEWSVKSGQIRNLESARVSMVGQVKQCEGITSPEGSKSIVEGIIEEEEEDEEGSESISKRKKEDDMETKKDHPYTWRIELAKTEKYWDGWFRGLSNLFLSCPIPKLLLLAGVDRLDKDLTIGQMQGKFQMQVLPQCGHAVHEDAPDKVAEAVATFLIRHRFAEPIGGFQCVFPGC

SMILES	inhibition
COc1ccc(/C=N/Nc2cc(C)nc3ccc(Br)cc23)cc1	12.9%
Nc1c(C(=O)Nc2cccc(C(=O)O)c2)sc2nc3c(cc12)CCCC3	30.8% (active)
Brc1ccc(/C=N/Nc2nc3ccccc3o2)cc1	22.2%
CCOc1ccc2nc(SCC(=O)Nc3ccc4c(c3)OCCO4)[nH]c2c1	25.3%
Cc1nn(-c2ccccc2)c(Cl)c1/C=N/Nc1ccc(S(=O)(=O)Nc2ccccc2C(=O)O)cc1[N+](=O)[O-]	22.1%
CCOC(=O)N1CC=C2C(C#N)=C(N)C(C#N)(C#N)[C@H](c3cccs3)C2C1 (stereo not given in full)	35.2% (active)
O=C(O)c1ccccc1Nc1cccc(OCc2ccc3ccccc3n2)c1	20%
O=C(NNc1c2ccccc2nc2ccccc12)c1ccccc1O	65.5% (active)
O=C(O)c1ccc(-c2ccc(/C=N/Nc3ccc([N+](=O)[O-])cc3)o2)cc1	33.5% (active)
CCOc1cccc(CNc2ccc(O)cc2)c1OCc1ccccc1Cl	6.79%
O=C1c2c(O)cccc2Cc2cccc(O)c21	23.4%
O=C1C(CSCc2ccccc2)NC(=S)N1c1ccccc1 (stereo not given)	5.6%
CCc1ccc2nc(SCC(=O)N3CC(=O)Nc4ccccc43)c(C#N)cc2c1	15.3%
O=C(O)/C(CC(=O)c1ccc(Cl)cc1)=N/Nc1ccc([N+](=O)[O-])cc1[N+](=O)[O-]	42.7% (active)
CCc1ccc(CNc2ccc(O)cc2)cc1	7.5%
Oc1ccc(/C=N/Nc2cccc3cccnc23)c(O)c1	82.7% (active)
Cc1noc(C)c1CSc1nc2ccccc2nc1NS(=O)(=O)c1ccc(Cl)cc1	36% (active)
O=C1CN(C(=O)c2cc3ccccc3oc2=O)C(c2ccccc2)c2cc(F)ccc2N1 (stereo not given)	18.1%
CCCN(CC(=O)Nc1ccccc1C)C(=O)COC(=O)CSc1ccc([N+](=O)[O-])cc1	17.4%
CC(C)(C)n1nnnc1C(c1cccs1)N(Cc1cccnc1)Cc1ccco1 (stereo not given)	15.8%

SMILES	inhibition
Cc1cc(N)ccc1-n1c(C)ccc1C	6.22%
CCCCC(=O)NC(c1ccccc1Cl)c1c(O)ccc2ccccc12 (stereo not given)	32.1% (active)
COc1ccc(/C=N/Nc2nc3ccccc3o2)cc1O	29.9% (active)
COc1ccc(/C=N/Nc2cc(C)nc(-n3nc(C)cc3C)n2)c(OC)c1	41.6% (active)
Nc1cc(C(=O)O)c(N)c2c1C(=O)c1ccccc1C2=O	96.8% (active)
N#Cc1c(N)nc2c3c(sc(=N)c2c1N)NC(=O)CC3c1ccccc1 (stereo not given)	29% (active)
O=c1[nH]c(C2CCCN(S(=O)(=O)c3ccccc3)C2)nc2c1nnn2Cc1ccccc1 (stereo not given)	22.6%
COc1cc(/C=N/NC(=O)c2cc3ccccc3[nH]2)ccc1O	16.1%
Cc1ccc(-c2nc(Nc3ccc(O)cc3)c3ccccc3n2)cc1	6.25%
Cc1cccc(C)c1NS(=O)(=O)c1ccc(NC(=O)c2ccc(Cl)c([N+](=O)[O-])c2)cc1	-96.3%
Cc1cc(C)cc(NC(=S)NCCc2c[nH]c3ccccc23)c1	25.5%
CCn1c(CSc2nnc3ccccn23)nc2cc(C(=O)O)ccc21	59% (active)
Cc1[nH]c2ccccc2c1/C=N/NC(=O)c1cc(-c2ccncc2)nc2ccccc12	23%
Cc1nc2ccccc2nc1N/N=C/c1ccc(O)cc1O	36.4% (active)
COc1cc2cc3c(N)c(C(=O)NCc4ccco4)sc3nc2cc1OC	110% (active)
COc1ccc(-c2csc(NC(=O)Nc3ccccc3)n2)cc1	25.6%
Cc1cc(C)c(C#N)c(SCc2nc3ccccc3[nH]2)n1	11.9%
Cc1ccc(NC(=S)NC(=O)c2ccc(-c3ccc(Cl)cc3)o2)c(O)c1	22.9%
Cc1ccsc1/C=N/n1c(-c2cc(-c3ccccc3)n[nH]2)n[nH]c1=S	22%
COc1ccc2cc3c(N)c(C(=O)NCc4ccco4)sc3nc2c1	39.8% (active)
